This passage reports Potency results from PubChem BioAssay (NCATS).

Inconclusive results are not listed. Activity calls are given as the source filed them. Calls come from the whole dose curve; as a rule, active = well fitted cell-killing curve with a large enough effect; inconclusive = small, poorly fitted or top-dose-only effect, or effect the other way; inactive = no such curve, though single readings can be large or run the other way.
Potency is the fitted concentration of half-maximal effect.

A short description of this assay: Quantitative High-Throughput drug screen in 47 multiple myeloma cell lines against the NCATS MIPE library collection: MMM1_PLB cell viability assay (AID 1918976). Note: nearly all actives have a fitted effect of over 35% in size. The note with it: MMM1 myeloma cells viability, CellTiter-Glo, 48 h; series mostly up to 45.8 µM. The text has this:
PI: Beverly A. Mock Ph.D.
Laboratory of Cancer Biology and Genetics,
Center for Cancer Research, National Cancer Institute,
National Institute of Health, Bethesda, Maryland
Drug resistance and disease progression are common in multiple myeloma (MM) patients, underscoring the need for new therapeutic combinations. […] We hypothesized that effective combinations would reduce MYC expression and enhance p16 activity. […] These preclinical data identify potentially useful drug combinations for evaluation in drug-resistant MM and reveal potential mechanisms of combined drug sensitivity.
Described herein is the primary MIPE qHTS used to cherrypick compounds. Validated compounds were then further tested for potential synergistic activiy.
[1] Peat TJ, Gaikwad SM, Dubois W, Gyabaah-Kessie N, Zhang S, Gorjifard S, Phyo Z, Andres M, Hughitt VK, Simpson RM, Miller MA, Girvin AT, Taylor A, Williams D, D'Antonio N, Zhang Y, Rajagopalan A, Flietner E, Wilson K, Zhang X, Shinn P, Klumpp-Thomas C, McKnight C, Itkin Z, Chen L, Kazandijian D, Zhang J, Michalowski AM, Simmons JK, Keats J, Thomas CJ, Mock BA. Drug combinations identified by high-throughput screening promote cell cycle transition and upregulate Smad pathways in myeloma. Cancer Lett. 2023 Aug 1;568:216284. doi: 10.1016/j.canlet.2023.216284. Epub 2023 Jun 24. PMID: 37356470; PMCID: PMC10408729.
SEQUENCE No. (e.g., 1, 2, 3, etc.); […] (e.g., Cells, Incubation, Reagent, etc.); VALUE and DESCRIPTION.
1; Cells; 5 uL; white, solid bottom 1536-well Greiner assay plate.
2; Compounds; 23 nL; Kalypsis pin tool (Wako USA) equipped with a 1536-well pin head to transfer to the assay plates.
3; Incubation; 48 hours; 37C incubation.
4; Reagent;5uL; CellTiter Glo (Promega).
5; Detector; 425V; Luminescence; Viewlux PerkinElmer.
NOTES (numbers refer to Sequence numbers above)
1. The cell-based screening methods employed in this study were like those previously published. Briefly, the corresponding myeloma cell lines were screened in 1,536-well plates with 500 cells, 5-uL per well for inhibition of cell viability (assessed by measuring ATP levels with CellTiterGlo).
2. NCATS MIPE 4.0 library of approved and investigational drugs were added using the Kalypsis pin tool. Wells treated with DMSO only for 100% viability and media only for 0% viability were used as controls.
3. The assay plates were covered and incubated for 48 hours in a 37C, 5% CO2 incubator with controlled humidity.
4. After 48 hours, CellTilter-GloTM luminescent substrate mix (Promega) reagent was added to the assay plate and plates we incubated for 5 min at room temperature.
5. Signal was measured as median relative luminescence units on a ViewLux (PerkinElmer) multiplate reader.
[1] Heske CM, Davis MI, Baumgart JT, Wilson K, Gormally MV, Chen L, Zhang X, Ceribelli M, Duveau DY, Guha R, Ferrer M, Arnaldez FI, Ji J, Tran HL, Zhang Y, Mendoza A, Helman LJ, Thomas CJ. Matrix Screen Identifies Synergistic Combination of PARP Inhibitors and Nicotinamide Phosphoribosyltransferase (NAMPT) Inhibitors in Ewing Sarcoma. Clin Cancer Res. 2017 Dec 1;23(23):7301-7311. doi: 10.1158/1078-0432.CCR-17-1121. Epub 2017 Sep 12. PMID: 28899971; PMCID: PMC6636827.
(In general: In ATP-based viability assays light output follows the ATP content of the culture.)
Turning to `CCCCc1nc2cc(C=CC(=O)NO)ccc2n1CCN(CC)CC`, the Potency is 0.418 µM (active).
The result for `Cc1cc(CN2CCN(c3c(Br)cnc4nc(-c5ccc(N6CCN(C)CC6)cc5)[nH]c34)CC2)no1` reads 23.5 µM (active); that for `COc1cc(-c2nn(C3CCC(N4CCN(C(C)=O)CC4)CC3)c3ncnc(N)c23)ccc1NC(=O)c1cc2ccccc2n1C` (stereo not given), 16.6 µM (active).
Under `COc1cc(C(=O)N2CCC(N3CCN(C)CC3)CC2)ccc1Nc1ncc2c(n1)N(C)c1ccccc1C(=O)N2C` stands 1.66 µM (active); under `CCn1cc(-c2ccnc3[nH]c(-c4cccc(CN(C)C)c4)cc23)c(-c2ccc(NC(=O)N(C)C)cc2)n1`, 14.8 µM (active).
Under `Cc1cc(Nc2cc(N3CCN(C)CC3)nc(Sc3ccc(NC(=O)C4CC4)cc3)n2)n[nH]1` stands 10.5 µM (active); under `C=C1C(=CC=C2CCCC3(C)[C@@H]([C@H](C)C=CC=CC(O)(CC)CC)CC[C@@H]23)C[C@@H](O)C[C@@H]1O` (stereo not given in full), 20.9 µM (active); under `COc1ccc2c(c1)CC[C@@H](CN(C)CC(=O)O)[C@H]2c1ccccc1`, 14.8 µM (active).
`c1ccc2c(CCNc3ccc(Nc4ccncc4)cc3)c[nH]c2c1`: the Potency was 13.2 µM (active).
On to `O=C(C=Cc1cccc(S(=O)(=O)Nc2ccccc2)c1)NO`, for which the Potency was 10.8 µM (active).
Under `c1cc(-c2cnn3cc(-c4ccc(OCCN5CCCCC5)cc4)cnc23)ccn1` stands 16.6 µM (active); under `COc1cc2ncnc(Nc3ccc(F)c(Cl)c3)c2cc1NC(=O)C=CCN1CCCCC1`, 18.7 µM (active).
Under `CC(C)c1ccc(Cn2ccc3c4c(N)nc(NC5CC5)nc4ccc32)cc1` stands 16.6 µM (active); under `CC(C)c1nn(-c2c(Cl)cccc2Cl)c2nc(Cc3ccc(OCCO)cc3)[nH]c(=O)c12`, 0.148 µM (active).
The result for `C[C@@H]1COC(Nc2ccc3ncnc(Nc4ccc(OCc5nccs5)c(Cl)c4)c3c2)=N1` reads 23.5 µM (active); that for `CC[C@H]1CN2CCc3cc(OC)c(OC)cc3[C@H]2C[C@@H]1C[C@@H]1NCCc2cc(OC)c(OC)cc21`, 0.264 µM (active); that for `N#CCNC(=O)c1ccc(-c2ccnc(Nc3ccc(N4CCOCC4)cc3)n2)cc1`, 18.7 µM (active).
`CC1(C)O[C@@H]2C[C@@H]3[C@H]4C[C@@H](F)C5=CC(=O)C=C[C@]5(C)[C@@]4(F)[C@@H](O)C[C@]3(C)[C@]2(C(=O)CO)O1`: the Potency is 0.0105 µM (active).
With `COC(=O)c1ccc2c(C(=Nc3ccc(N(C)C(=O)CN4CCN(C)CC4)cc3)c3ccccc3)c(O)[nH]c2c1`, the Potency was 7.43 µM (active).
Under `CNC(=O)c1cc(Oc2ccc(NC(=O)Nc3cc(C(C)(C)C)nn3-c3ccc4ncccc4c3)c(F)c2)ccn1` stands 14.8 µM (active); under `COc1ccc(-c2cc3c(C)nc(N)nc3n(C3CCC(OCCO)CC3)c2=O)cn1` (stereo not given), 0.0148 µM (active).
The result for `CC(=O)Nc1nc(C)c(-c2ccc(Cl)c(S(=O)(=O)NCCO)c2)s1` reads 5.9 µM (active).
The result for `O=C(NCCCNc1nc(Nc2cccc(NC(=O)N3CCCC3)c2)ncc1I)c1cccs1` reads 23.5 µM (active).
On to `Nc1nc(Nc2ccc(S(N)(=O)=O)cc2)nn1C(=O)c1c(F)cccc1F`, for which the Potency was 10.5 µM (active).
The result for `COc1cc2ncn(-c3cc(OCc4ccccc4C(F)(F)F)c(C(N)=O)s3)c2cc1OC` reads 20.9 µM (active); that for `CC(=O)SC[C@@H](C)C(=O)N1CCC[C@H]1C(=O)N[C@@H](Cc1ccccc1)C(=O)O`, 1.87 µM (active).
Under `Cc1ccc(C(=O)Nc2cccc(C(F)(F)F)c2)cc1-c1ccc2nc(NCCN3CCOCC3)ncc2c1` stands 14.8 µM (active).
The result for `CC[C@@H]1C(=O)N(C)c2cnc(Nc3ccc(C(=O)NC4CCN(C)CC4)cc3OC)nc2N1C1CCCC1` reads 13.2 µM (active).
Consider `Cc1nc2ccc(CN(C)c3ccc(C(=O)N[C@@H](CCC(=O)O)C(=O)O)s3)cc2c(=O)[nH]1`, for which the Potency was 5.9 µM (active).
Turning to `O=C(Nc1ncc(-c2cc(C(F)F)nn2-c2c(Cl)cccc2Cl)s1)C1CC1`, the Potency is 2.64 µM (active).
Regarding `CC1(C)CC(=O)c2c(C(F)(F)F)nn(-c3ccc(C(N)=O)c(NC4CCC(OC(=O)CN)CC4)c3)c2C1` (stereo not given), the Potency was 0.418 µM (active).
Regarding `O=C(CCCCCCC(=O)Nc1ccc([C@H]2O[C@@H](CSc3nc(-c4ccccc4)c(-c4ccccc4)o3)C[C@@H](c3ccc(CO)cc3)O2)cc1)NO`, the Potency was 13.2 µM (active).
Turning to `COC(=O)[C@]12CCC(C)(C)C[C@@H]1[C@@H]1C(=O)C=C3[C@@]4(C)C=C(C#N)C(=O)C(C)(C)[C@@H]4CC[C@@]3(C)[C@]1(C)CC2`, the Potency was 1.32 µM (active).
For `COc1cccc(-c2ccc(NC(=O)C3=C(C(=O)O)CCC3)c(F)c2)c1`, the Potency is 20.9 µM (active).
On to `O=C(O)c1ccc2cc(-c3ccc(O)c(C45CC6CC(CC(C6)C4)C5)c3)ccc2c1`, for which the Potency is 18.7 µM (active).
The result for `CCN1CCN(CC(=O)Nc2ccc(-c3cccc4c(=O)cc(N5CCOCC5)oc34)c3sc4ccccc4c23)CC1` reads 2.35 µM (active); that for `O=C(Nc1cc(C(F)(F)F)cc(C(F)(F)F)c1)c1cc(Cl)ccc1O`, 0.296 µM (active).
Under `Cc1cn2c(-c3cn[nH]c3)cnc2c(Nc2ccc(C(=O)N3CCNCC3)cc2F)n1` stands 14.8 µM (active).
For `CNC(=O)c1c(F)cccc1Nc1nc(Nc2cc3c(cc2OC)CCN3C(=O)CN(C)C)nc2[nH]ccc12`, the Potency is 0.0469 µM (active).
Under `COC(=O)Nc1ccc(-c2nc(N3CCOCC3)c3cnn(C4CCN(Cc5cccnc5)CC4)c3n2)cc1` stands 0.0833 µM (active).
